Results taken from PubChem BioAssay AID1159580 (chemical genetic matrix, 2015).
Values joined by “and” are separate entries in the source; they are usually repeats but may differ in a detail not shown here. Identical values can stand only once. The whole screen tested about 5,500 compounds, of which about 2,000 (36%) were called active. Not shown: some 18% with an inconclusive outcome. Rule as the data show it: active = normalized growth mostly below about 0.91 (no sharp cut-off); inconclusive = no clear call, values can overlap the other calls; inactive = mostly above about 0.92. The list shows a part of the results.

Experiment: chemical genetic growth profiling, strain panel (AID 1159580);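 also: tested at 20 µM; growth read once vehicle control cultures reached saturation at 30 °C; 1 = growth at the plate median or of vehicle wells; lower values mean less growth of the strain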
Details: S. cerevisiae deletion strains, growth OD

Measured: normalized growth

O=C(/C=C/c1ccc(O)cc1)c1ccc(O)cc1O
inactive: locus YAL013W, strain DEP1, active compounds read low 0.996 and 0.982 | locus YAL021C, strain ccr4, active compounds read low 0.981 | locus YAL026C, strain drs2, active compounds read low 1.02 | locus YAL030W, strain snc1, active compounds read low 1.01 | locus YAL040C, strain CLN3, active compounds read low 0.986 | locus YBL061C, strain skt5, active compounds read low 1 | locus YBR009C, strain hhf1, active compounds read low 0.999 | locus YBR021W, strain FUR4, active compounds read low 1.04 | locus YBR023C, strain chs3, active compounds read low 0.997 | locus YBR171W, strain sec66, active compounds read low 1.01 | locus YBR229C, strain ROT2, active compounds read low 0.987 | locus YBR231C, strain swc5, active compounds read low 0.979 | locus YBR279W, strain paf1, active compounds read low 0.99 | locus YCL011C, strain gbp2, active compounds read low 0.995 | locus YCL016C, strain dcc1, active compounds read low 0.991 | locus YCL029C, strain bik1, active compounds read low 0.945 | locus YCL061C, strain MRC1 (second series), active compounds read low 1.01 | locus YCL069W, strain vba3, active compounds read low 1.01 | locus YCR088W, strain abp1, active compounds read low 1.01 | locus YDL005C, strain med2, active compounds read low 1.02 | locus YDL035C, strain GPR1, active compounds read low 0.98 | locus YDL040C, strain nat1, active compounds read low 1 | locus YDL074C, strain BRE1, active compounds read low 0.912 | locus YDL101C, strain DUN1, active compounds read low 1 | locus YDL185W, strain tfp1, active compounds read low 0.919 | locus YDL192W, strain arf1, active compounds read low 0.948 | locus YDR001C, strain nth1, active compounds read low 1 | locus YDR069C, strain doa4, active compounds read low 1 | locus YDR101C, strain arx1, active compounds read low 0.96 | locus YDR137W, strain rgp1, active compounds read low 1.08 | locus YDR150W, strain NUM1, active compounds read low 0.991 and 1.01 | locus YDR159W, strain sac3, active compounds read low 0.99 | locus YDR162C, strain NBP2, active compounds read low 1.02 | locus YDR195W, strain ref2 1.04 | locus YDR297W, strain sur2, active compounds read low 1 | locus YDR318W, strain mcm21, active compounds read low 0.966 | locus YDR334W, strain swr1, active compounds read low 1 | locus YDR335W, strain msn5, active compounds read low 1.02 | locus YDR363W, strain ESC2, active compounds read low 1.01 | locus YDR388W, active compounds read low 0.96 | locus YDR392W, strain spt3, active compounds read low 0.892 | locus YDR502C, strain sam2, active compounds read low 0.963 | locus YEL003W, strain gim4, active compounds read low 1.01 | locus YEL037C, strain rad23, active compounds read low 1.01 | locus YEL061C, strain CIN8 (second series), active compounds read low 1.01 | locus YEL061C, strain CIN8, active compounds read low 0.992 | locus YER002W, strain NOP16, active compounds read low 0.985 | locus YER015W, strain faa2, active compounds read low 1 | locus YER016W, strain bim1, active compounds read low 1.01 | locus YER110C, active compounds read low 0.955 | locus YER111C, strain swi4, active compounds read low 1.02 | locus YER155C, strain BEM2 (second series), active compounds read low 0.97 | locus YER155C, strain BEM2, active compounds read low 0.972 | locus YER167W, strain BCK2, active compounds read low 0.971 | locus YFR010W, strain ubp6, active compounds read low 1.02 | locus YGL078C, strain dbp3, active compounds read low 1.01 | locus YGL086W, strain mad1, active compounds read low 0.958 | locus YGL167C, strain pmr1, active compounds read low 1.02 | locus YGL173C, strain kem1, active compounds read low 1.02 | locus YGL227W, strain vid30, active compounds read low 1.01 | locus YGL240W, strain doc1, active compounds read low 0.994 | locus YGL248W, strain PDE1, active compounds read low 1.01 | locus YGL253W, strain hxk2, active compounds read low 0.987 | locus YGR078C, strain PAC10, active compounds read low 0.997 and 0.992 | locus YGR135W, strain pre9, active compounds read low 0.941 | locus YGR252W, strain gcn5, active compounds read low 0.935 | locus YHR013C, strain ard1, active compounds read low 1.03 | locus YHR027C, strain rpn1, active compounds read low 1.01 | locus YHR030C, strain SLT2, active compounds read low 0.98 and 0.955 | locus YHR079C, strain IRE1 (second series), active compounds read low 0.959 | locus YHR079C, strain IRE1, active compounds read low 0.895 | locus YHR094C, strain hxt1, active compounds read low 0.965 | locus YHR129C, strain ARP1, active compounds read low 0.978 | locus YHR142W, strain chs7, active compounds read low 0.985 | locus YHR200W, strain rpn10, active compounds read low 0.944 | locus YIL066C, strain RNR3, active compounds read low 0.975 | locus YIL073C, strain SPO22, active compounds read low 0.96 | locus YIL125W, strain kgd1, active compounds read low 0.963 | locus YIR030C, strain dcg1, active compounds read low 0.973 | locus YJL092W, strain hpr5, active compounds read low 1.01 | locus YJL095W, strain BCK1 (second series), active compounds read low 1.01 | locus YJL095W, strain BCK1, active compounds read low 1.01 and 0.977 | locus YJL115W, strain asf1, active compounds read low 1.02 | locus YJL129C, strain trk1, active compounds read low 0.983 | locus YJL134W, strain LCB3, active compounds read low 0.97 | locus YJL154C, strain vps35, active compounds read low 1.02 | locus YJL164C, strain tpk1, active compounds read low 0.986 | locus YJL166W, strain qcr8, active compounds read low 1.01 | locus YJL168C, strain set2, active compounds read low 0.963 | locus YJL187C, strain SWE1 (second series), active compounds read low 0.994 | locus YJR043C, strain POL32, active compounds read low 0.961 | locus YJR066W, strain TOR1, active compounds read low 0.904
